Inconclusive results are not listed. A number with no mark means an inactive call. Activity calls are given as the source filed them. Rule as the data show it: active = fluorescence slope change above about 50%; inconclusive = mostly about 31% to 49%; inactive = weaker than that.

Sequence of ATP-dependent translocase ABCB1 (Homo sapiens) (P08183 whole entry, looked up): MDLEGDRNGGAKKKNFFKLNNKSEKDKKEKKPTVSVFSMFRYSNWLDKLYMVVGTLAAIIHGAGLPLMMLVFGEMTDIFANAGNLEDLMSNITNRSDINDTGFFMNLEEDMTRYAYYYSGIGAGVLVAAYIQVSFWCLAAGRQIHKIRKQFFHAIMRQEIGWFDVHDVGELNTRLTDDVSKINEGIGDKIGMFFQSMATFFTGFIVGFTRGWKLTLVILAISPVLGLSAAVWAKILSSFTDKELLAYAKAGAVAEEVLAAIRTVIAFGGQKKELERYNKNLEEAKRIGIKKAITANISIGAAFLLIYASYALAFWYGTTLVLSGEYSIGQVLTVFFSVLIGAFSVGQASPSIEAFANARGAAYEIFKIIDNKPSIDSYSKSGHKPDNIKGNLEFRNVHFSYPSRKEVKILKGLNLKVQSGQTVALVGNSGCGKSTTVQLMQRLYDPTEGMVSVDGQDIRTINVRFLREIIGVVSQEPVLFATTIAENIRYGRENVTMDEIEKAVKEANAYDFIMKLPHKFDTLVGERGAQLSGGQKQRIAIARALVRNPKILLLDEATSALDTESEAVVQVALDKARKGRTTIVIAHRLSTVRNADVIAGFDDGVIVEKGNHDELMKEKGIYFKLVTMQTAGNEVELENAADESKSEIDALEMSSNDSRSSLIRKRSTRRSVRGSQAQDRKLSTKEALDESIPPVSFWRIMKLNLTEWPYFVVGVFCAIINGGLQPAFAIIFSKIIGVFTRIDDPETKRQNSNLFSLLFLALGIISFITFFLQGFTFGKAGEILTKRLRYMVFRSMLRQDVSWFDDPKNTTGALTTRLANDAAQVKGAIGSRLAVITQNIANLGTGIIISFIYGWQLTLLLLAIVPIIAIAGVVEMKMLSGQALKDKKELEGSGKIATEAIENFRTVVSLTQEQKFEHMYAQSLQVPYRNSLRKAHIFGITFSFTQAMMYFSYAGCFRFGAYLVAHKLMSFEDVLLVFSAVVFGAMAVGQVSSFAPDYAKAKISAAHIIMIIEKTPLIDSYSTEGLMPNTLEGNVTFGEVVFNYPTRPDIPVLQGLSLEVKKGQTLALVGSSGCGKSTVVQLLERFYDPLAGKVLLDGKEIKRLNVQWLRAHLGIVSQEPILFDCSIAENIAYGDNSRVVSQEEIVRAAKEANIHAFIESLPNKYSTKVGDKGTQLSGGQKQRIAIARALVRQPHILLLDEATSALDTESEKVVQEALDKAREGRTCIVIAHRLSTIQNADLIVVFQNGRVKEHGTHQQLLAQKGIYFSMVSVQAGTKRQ

This assay addresses ATP-dependent translocase ABCB1 (Homo sapiens) (UniProt P08183). The assay can be described thus: P-glycoprotein substrate transport blockade – cell-based (AID 377). To be noted: MDR1-expressing cells, fluorescent substrate accumulation slope; hits give high values; concentration not given here.
With `OCCN1CCN(CCCN2c3ccccc3Sc3ccc(C(F)(F)F)cc32)CC1`, the fluorescence slope change was 91.3% (active).
Under `O=C1C(CCS(=O)c2ccccc2)C(=O)N(c2ccccc2)N1c1ccccc1` (centres undefined) stands 61.4% (active); under `Cc1ccccc1C(OCCN(C)C)c1ccccc1` (centres undefined), 22.7%.
Next, `NCc1ccc(S(N)(=O)=O)cc1`: 164% (active); `NS(=O)(=O)c1cc2c(cc1C(F)(F)F)NC(Cc1ccccc1)NS2(=O)=O` (centres undefined): 16.6%.
For `COc1ccc(OC)c(C(O)CNC(=O)CN)c1` (centres undefined), the fluorescence slope change is 79.4% (active).
Next, `OC(CCN1CCCC1)(c1ccccc1)C1CCCCC1` (centres undefined): 70.5% (active); `CCCNCC(O)COc1ccccc1C(=O)CCc1ccccc1` (centres undefined): 74.2% (active); `NC(=O)c1cnccn1`: 13.7%.
As to `COc1ccccc1OCC(O)COC(N)=O` (centres undefined), the fluorescence slope change is 15.6%.
For the compound `COC(=O)Nc1nc2ccc(C(=O)c3ccccc3)cc2[nH]1`, the fluorescence slope change was 92.4% (active).
On to `Cn1cnc([N+](=O)[O-])c1Sc1ncnc2nc[nH]c12`, for which the fluorescence slope change was 53.6% (active).
Next, `c1ccc2[nH]c(-c3cscn3)nc2c1`: 17.8%; `Cc1onc(-c2c(Cl)cccc2Cl)c1C(=O)N[C@@H]1C(=O)N2[C@@H]1SC(C)(C)[C@@H]2C(=O)O`: 74.3% (active).
Next, `Clc1ccc2c(c1)C(N1CCNCC1)=Nc1ccccc1O2`: 156% (active); `CO[C@@]1(NC(=O)Cc2cccs2)C(=O)N2C(C(=O)O)=C(COC(N)=O)CS[C@@H]21`: 94% (active).
Under `CCc1cccc2c3c([nH]c12)C(CC)(CC(=O)O)OCC3` (centres undefined) stands 73.7% (active); under `CC(C)(C)NCC(O)COc1cccc2c1C[C@H](O)[C@H](O)C2` (some centres undefined), 55.3% (active).
On to `O=S(=O)(O)CCS`, for which the fluorescence slope change is 5.5%.

For the origin of these results see PubChem BioAssay.
